Measured values from PubChem BioAssay AID1159580 (chemical genetic matrix, 2015).
Out of some 5,500 compounds screened, about 2,000 (36%) were called active. Inconclusive results (about 18%) are left out. Cut-off read from the data, not from the text of the source: active = normalized growth mostly below about 0.91 (no sharp cut-off); inconclusive = no clear call, values can overlap the other calls; inactive = mostly above about 0.92. This is one part of the list.

Experiment: chemical genetic growth profiling, strain panel (AID 1159580);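 note: tested at 20 µM; growth read once vehicle control cultures reached saturation at 30 °C; 1 = growth at the plate median or of vehicle wells; lower values mean less growth of the strain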
Conditions: S. cerevisiae deletion strains, growth OD

Measured: normalized growth

O=c1c(-c2ccc3c(c2)OCO3)coc2cc(O)ccc12
inactive: locus YAL013W, strain DEP1, hits give low values 1 | locus YAL021C, strain ccr4, hits give low values 0.994 | locus YAL026C, strain drs2, hits give low values 1 | locus YAL030W, strain snc1, hits give low values 0.991 | locus YBL061C, strain skt5, hits give low values 0.99 | locus YBR009C, strain hhf1, hits give low values 0.978 | locus YBR021W, strain FUR4, hits give low values 0.991 | locus YBR023C, strain chs3, hits give low values 0.996 | locus YBR171W, strain sec66, hits give low values 1 | locus YBR229C, strain ROT2, hits give low values 0.989 | locus YBR231C, strain swc5, hits give low values 0.985 | locus YBR279W, strain paf1, hits give low values 0.994 | locus YCL011C, strain gbp2, hits give low values 0.999 | locus YCL016C, strain dcc1, hits give low values 0.993 | locus YCL029C, strain bik1, hits give low values 0.969 | locus YCL061C, strain MRC1, hits give low values 0.998 | locus YCL069W, strain vba3, hits give low values 1 | locus YCR088W, strain abp1, hits give low values 0.998 | locus YDL005C, strain med2, hits give low values 0.984 | locus YDL035C, strain GPR1, hits give low values 1 | locus YDL040C, strain nat1, hits give low values 0.993 | locus YDL074C, strain BRE1, hits give low values 1.04 | locus YDL101C, strain DUN1, hits give low values 0.998 | locus YDL134C, strain PPH21, hits give low values 1 | locus YDL185W, strain tfp1, hits give low values 0.981 | locus YDL192W, strain arf1, hits give low values 0.977 | locus YDR001C, strain nth1, hits give low values 1.01 | locus YDR069C, strain doa4, hits give low values 0.977 | locus YDR101C, strain arx1, hits give low values 0.98 | locus YDR137W, strain rgp1, hits give low values 0.979 | locus YDR150W, strain NUM1, hits give low values 0.995 | locus YDR159W, strain sac3, hits give low values 0.96 | locus YDR162C, strain NBP2, hits give low values 1.01 | locus YDR195W, strain ref2 0.957 | locus YDR297W, strain sur2, hits give low values 0.989 | locus YDR318W, strain mcm21, hits give low values 0.972 | locus YDR334W, strain swr1, hits give low values 1 | locus YDR335W, strain msn5, hits give low values 1 | locus YDR388W, hits give low values 0.973 | locus YDR392W, strain spt3, hits give low values 0.919 | locus YDR502C, strain sam2, hits give low values 0.992 | locus YEL003W, strain gim4, hits give low values 1 | locus YEL037C, strain rad23, hits give low values 1 | locus YEL061C, strain CIN8 (second series), hits give low values 1.01 | locus YEL061C, strain CIN8, hits give low values 0.998 | locus YER015W, strain faa2, hits give low values 0.99 | locus YER016W, strain bim1, hits give low values 0.988 | locus YER110C, hits give low values 0.979 | locus YER111C, strain swi4, hits give low values 1 | locus YER155C, strain BEM2 (second series), hits give low values 0.974 | locus YER155C, strain BEM2, hits give low values 0.995 | locus YER167W, strain BCK2, hits give low values 0.983 | locus YFR010W, strain ubp6, hits give low values 1 | locus YGL078C, strain dbp3, hits give low values 0.98 | locus YGL086W, strain mad1, hits give low values 0.983 | locus YGL167C, strain pmr1, hits give low values 0.988 | locus YGL173C, strain kem1, hits give low values 0.995 | locus YGL227W, strain vid30, hits give low values 1 | locus YGL240W, strain doc1, hits give low values 0.952 | locus YGL248W, strain PDE1, hits give low values 0.991 | locus YGL253W, strain hxk2, hits give low values 1 | locus YGR078C, strain PAC10, hits give low values 1.01 | locus YGR135W, strain pre9, hits give low values 0.987 | locus YGR229C, strain SMI1, hits give low values 1.03 | locus YGR252W, strain gcn5, hits give low values 0.932 | locus YHR013C, strain ard1, hits give low values 0.96 | locus YHR027C, strain rpn1, hits give low values 0.994 | locus YHR030C, strain SLT2, hits give low values 0.998 | locus YHR079C, strain IRE1 (second series), hits give low values 0.964 | locus YHR094C, strain hxt1, hits give low values 0.981 | locus YHR129C, strain ARP1, hits give low values 1 | locus YHR142W, strain chs7, hits give low values 1.01 | locus YHR200W, strain rpn10, hits give low values 0.978 | locus YIL066C, strain RNR3, hits give low values 0.998 | locus YIL073C, strain SPO22, hits give low values 0.93 | locus YIL125W, strain kgd1, hits give low values 0.993 | locus YIR030C, strain dcg1, hits give low values 0.984 | locus YJL092W, strain hpr5, hits give low values 1.01 | locus YJL095W, strain BCK1 (second series), hits give low values 0.989 | locus YJL095W, strain BCK1, hits give low values 1.04 | locus YJL115W, strain asf1, hits give low values 0.995 | locus YJL129C, strain trk1, hits give low values 0.99 | locus YJL134W, strain LCB3, hits give low values 0.991 | locus YJL154C, strain vps35, hits give low values 1.01 | locus YJL164C, strain tpk1, hits give low values 0.979 | locus YJL166W, strain qcr8, hits give low values 0.974 | locus YJL168C, strain set2, hits give low values 0.983 | locus YJL187C, strain SWE1 (second series), hits give low values 1 | locus YJL187C, strain SWE1, hits give low values 0.987
